JMJD2A Tudor = JMJD2A Tudor domain (human) inhibition. O75164. AlphaScreen JMJD2A-Tudor / H3K4me3 peptide binding. Potency, µM (highest dose often 114 µM), for the others: at the highest dose activity change, negative = inhibition, usual class: inhibitors. hit rate 4.4% among 390,000. AID 504339; further: on the % scale 0 is the no-effect control and ±100 the full control effect; nearly all actives have a fitted effect of over 50% in size
G9a block = blocks human histone lysine methyltransferase G9a; Q96KQ7; Potency, µM (doses to about 102 µM), for inactives: at the top dose activity, negative = inhibition, actives largely listed as inhibitors; AID 504332; G9a H3K9 monomethylation, AlphaScreen, 2 h; hit rate 8.8% among 350,000; further: on the % scale 0 is the no-effect control and ±100 the full control effect; nearly all actives have a fitted effect of over 75% in size
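Using a bead-based AlphaScreen, monomethylated H3K9 product from 2 h room-temperature reactions (G9a 20 nM, peptide 500 nM, SAM 20 uM) was detected with 0.5 ug/mL rabbit anti-H3K9me1 antibody.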
HP1b chromo inh = blocks HP1-beta chromodomain binding to methylated histone tails. hit rate 0.56% among 390,000. Potency, µM (titrated, usually from 114 µM), without a hit: at the top dose activity change, negative = inhibition, actives largely listed as inhibitors. AlphaScreen HP1-beta / biotin-H3K9me3 peptide binding. P83916. AID 540317; further: nearly all actives have a fitted effect of over 70% in size
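HP1-beta protein (50 nM final) preincubated 30 min at room temperature with biotinylated H3(1-18)K9me3 peptide (50 nM) in PBS pH 7.4, 0.01% Tween-20, then compound added for 30 min. AlphaScreen streptavidin donor/nickel chelate acceptor beads (10 ug/mL final), 30 min dark, luminescence read.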
BAZ2B inh = blocks human BAZ2B; hit rate 4.4% among 360,000; Potency, µM (series often up to 114 µM), for the others: at the highest dose activity change, negative = inhibition, most hits filed as inhibitors; AlphaScreen BAZ2B-H3K14Ac peptide displacement; further: on the % scale 0 is the no-effect control and ±100 the full control effect; nearly all actives have a fitted effect of over 60% in size
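BAZ2B (50 nM) with biotin-H3(5-23)K14Ac peptide (50 nM) in PBS pH 7.4, 0.01% Tween-20, preformed 30 min, then compound 30 min at room temperature; top concentration 110uM. AlphaScreen streptavidin donor/nickel chelate acceptor beads (10 ug/mL final), 20 min dark, signal read.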
L3MBTL1 inh = inhibitors of human L3MBTL1 | AlphaScreen L3MBTL1–H3K9me1 peptide binding | Potency, µM (doses to about 57.1 µM), for inactives: top-dose activity, negative = inhibition, hits mostly inhibitors | hit rate 0.66% among 230,000; further: on the % scale 0 is the no-effect control and ±100 the full control effect; nearly all actives have a fitted effect of over 60% in size
Target sequence (Q9Y468 whole entry, looked up): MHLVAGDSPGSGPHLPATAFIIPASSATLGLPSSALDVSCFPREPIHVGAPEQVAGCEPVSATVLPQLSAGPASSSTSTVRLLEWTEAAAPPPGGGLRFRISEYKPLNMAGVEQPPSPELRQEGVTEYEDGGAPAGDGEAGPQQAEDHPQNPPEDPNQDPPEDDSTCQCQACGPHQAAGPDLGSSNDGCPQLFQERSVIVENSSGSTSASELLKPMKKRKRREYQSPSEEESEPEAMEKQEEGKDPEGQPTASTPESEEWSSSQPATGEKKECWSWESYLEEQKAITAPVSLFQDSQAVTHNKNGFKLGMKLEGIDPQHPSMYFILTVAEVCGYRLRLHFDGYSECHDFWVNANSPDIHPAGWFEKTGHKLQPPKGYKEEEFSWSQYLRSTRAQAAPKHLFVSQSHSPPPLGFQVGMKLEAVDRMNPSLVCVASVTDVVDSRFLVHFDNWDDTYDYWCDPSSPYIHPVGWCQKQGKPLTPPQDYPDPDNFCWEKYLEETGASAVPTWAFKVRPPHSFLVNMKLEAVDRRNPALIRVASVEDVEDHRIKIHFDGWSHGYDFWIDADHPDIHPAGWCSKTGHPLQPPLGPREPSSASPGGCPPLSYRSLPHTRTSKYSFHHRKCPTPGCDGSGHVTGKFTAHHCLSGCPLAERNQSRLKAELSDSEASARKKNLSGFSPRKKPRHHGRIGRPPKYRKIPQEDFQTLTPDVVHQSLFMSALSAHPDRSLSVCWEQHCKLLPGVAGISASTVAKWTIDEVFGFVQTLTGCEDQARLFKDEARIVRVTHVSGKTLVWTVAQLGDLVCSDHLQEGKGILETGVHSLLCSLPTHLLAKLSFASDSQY
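Displacement of a biotinylated histone H3(1-15) peptide monomethylated at Lys9 (75 nM) from L3MBTL1 (50 nM) was measured by AlphaScreen after a 30 min room-temperature compound incubation; cefsulodin titration served as intraplate control.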
Active calls of the source: *; ? = inconclusive; · = no result shown; [ ] = remark or other dose. Hits are enriched below; roughly 11% of the tested compounds scored in any of these assays. The call rests on the fitted dose curve; in most records, active means well fitted inhibition curve with a large enough effect; inconclusive means small, poorly fitted or top-dose-only effect; inactive means no such curve, though single readings can be large or run the other way. Potency means the concentration at half of the fitted maximal effect.

SMILES	JMJD2A Tudor	G9a block	HP1b chromo inh	BAZ2B inh	L3MBTL1 inh
C=CCN1CCN(C(c2ccccc2)c2nnnn2CCC(C)C)CC1 (stereo unspecified)	3.2µM*	50µM*	51%	?	10%
CCOc1ccc(C(C)NC(=S)NCc2ccc(F)cc2)cc1 (stereo unspecified)	-5%	·	41%	-28%	·
CCCCN(C)CCNC(=O)c1ccc(Cn2c(=O)[nH]c3cc(OC)c(OC)cc3c2=O)cc1	-12%	-38%[59 µM]	26%	-2%	·
Cc1noc(/C=C/c2cccnc2)c1[N+](=O)[O-]	-10%	45µM*	26%	-23%	·
O=c1[nH]c(-c2ccc3c(c2)OCO3)nc2c1sc(=S)n2-c1ccccc1	-7%	-30%	30%	0%	16%
COCCNC(=O)c1ccc(CN2CCC(Cc3ccccc3)CC2)cc1	-3%	1%	35%	?	-4%
CCN=C1S/C(=C\c2cn(CC)c3ccccc23)C(=O)N1CC	-1%	-5%[59 µM]	42%	-4%	-6%
Cc1ccccc1C(=O)NCC(=O)OC(C)C(=O)NCc1ccco1 (stereo unspecified)	1%	-9%	14%	-4%	-5%
CC(C)CCOP(=O)(c1ccc(N(C)C)cc1)C(O)c1ccc(N(C)C)cc1 (stereo unspecified)	7.1µM*	2.2µM*	-5%	?	·
O=C(Nc1nc(=O)c2ccccc2s1)c1ccc(F)cc1	?	1.8µM*	70%	?	-2%
CCCCN(Cc1cccs1)S(=O)(=O)c1cc(-c2cc(C)no2)ccc1C	26%	30%[59 µM]	69%	16%	·
COc1ccc(-c2cc(C(=O)Nc3cc(S(=O)(=O)N4CCOCC4)ccc3N3CCOCC3)c3ccccc3n2)cc1	1%	-40%	39%	-11%	-6%
CC1CCC(=O)N(CCC#N)CC1 (stereo unspecified)	-8%	50µM*	23%	-30%	2%
Cn1c(=O)n(C)c2cc(/C=C3/SC(=O)N(CC(=O)N4CCOCC4)C3=O)ccc21	-2%	-2%	14%	50µM*	0%
CCC(C(=O)N1CCN(c2ccccc2F)CC1)n1nc(C)c2sc3ccccc3c2c1=O (stereo unspecified)	6%	-10%[59 µM]	32%	-1%	·
C=CCNCCCCOc1ccc(C)cc1[N+](=O)[O-]	7.9µM*	13µM*	18µM*	56µM*	2%
O=C(CCOc1ccccc1)NNC(=O)c1ccccc1	-20%	·	12%[57 µM]	·	3%
CCOc1ccccc1CN1CCNC(=O)C1CC(=O)NCCCn1cccn1 (stereo unspecified)	-12%	79µM*	52%	?	·
CCc1ccccc1NC(=O)C1CCN(c2nc3ccccc3[nH]2)CC1	-2%	6%[59 µM]	28%[57 µM]	3%	·
O=c1/c(=C/c2ccc(O)cc2)sc2nc3cc(Br)cnc3n12	·	10µM*	·	-32%	-13%
CN1CCC(=NNc2ccc(S(=O)(=O)N3CCOCC3)cc2[N+](=O)[O-])CC1	-26%	-22%[59 µM]	-12%	-12%	-10%
COc1cc(-c2csc(N3CCOCC3)n2)cc(OC)c1OC	-24%	56µM*	14%	?	4%
CC(Sc1nnc2ccc3ccccc3n12)C(=O)Nc1ccc(Cl)cc1 (stereo unspecified)	?	?	63%	-16%	·
Cc1ccc(C)c(NC(=O)COC(=O)CCC(=O)c2cccs2)c1	-2%	-3%	38%	-11%	21%
CC(C)=NNc1nc2c(c(=O)[nH]c(=O)n2C)n1CCc1ccccc1	-33%	45µM*	?	?	-10%
SMILES	JMJD2A Tudor	G9a block	HP1b chromo inh	BAZ2B inh	L3MBTL1 inh
N#CCCn1c(=S)[nH]c2ccccc21	-6%[57.1 µM]	7.1µM*	-20%	-3%	·
COc1ccccc1C(NC(C)=O)c1cc(Cl)c2cccnc2c1O (stereo unspecified)	?	18%	36%	-13%	·
COc1ccc(NC(=S)Nc2cccnc2)c(OC)c1	-2%	50µM*	16%	-3%	7%
CCN(CC)CCOC(=O)c1ccc(NC(=O)c2cc3cccc(OC)c3oc2=O)cc1	-28%	?	12%	-13%	·
Cc1ccc(NC(=O)CN2C(=O)C(c3ccc(F)cc3)=NC23CCCCC3)c(C)c1	7%	0%[59 µM]	49%	7%	·
COc1ccc(-n2nc(C(=O)Nc3cccc(C)n3)c3c4ccccc4n(C)c3c2=O)cc1	-12%	5%[59 µM]	19%	·	·
COc1cc(-c2ccno2)ccc1S(=O)(=O)N1CCN(c2ccc(F)cc2)CC1	-24%	-34%[59 µM]	15%	-19%	·
O=C(c1ccccc1)c1cccc(NC(=O)c2ccc(Br)o2)c1	-19%	45µM*	5%	-39%	·
CCOc1ccc(NC(=O)C(C)n2c(=O)cc(C)c3c(C)nn(-c4ccccc4)c32)cc1 (stereo unspecified)	-22%	11%[59 µM]	?	-2%	·
COc1ccccc1N1CCN(CC(=O)Nc2nc(C)c(C(=O)N(C)C)s2)CC1	-2%	10%	25%	2%	-8%
N#CC(=C1C=CC(=NO)C(Cl)=C1)c1ccc(Cl)cc1	20µM*	·	?	·	·
COc1ccc(S(=O)(=O)N2CCC(C(=O)NCc3ccc(C)cc3)CC2)cc1	-1%	-11%	14%[57 µM]	-12%	·
CCOc1ccccc1NC1=C(OC)C(=O)C(Nc2ccccc2OCC)=C(OC)C1=O	7.1µM*	·	8.9µM*	·	·
COc1ccc(C(=O)NNC(=O)CSc2nc3c([nH]2)c(=O)n(C)c(=O)n3C)cc1	1%	22µM*	37%	-14%	13%
O=C(O)/C=C/C(=O)Nc1ccc(-c2ccccc2)cc1	-14%	?	27%	-18%	-18%
S=c1[nH]nc(C2CCCCC2)n1/N=C/C(Cl)=C\c1ccccc1	?	25µM*	-9%	-3%	0%
Cc1cc(C)c2c(=O)cc(C(=O)Nc3ccc(S(=O)(=O)Nc4nc(C)cc(C)n4)cc3)oc2c1	-2%	-1%[59 µM]	73%	26%	·
O=C(CSc1ccc(-c2ccco2)nn1)c1cccc([N+](=O)[O-])c1	?	10µM*	9%	-27%	-12%
CN(C)c1ccc(N=Nc2ccc(S(=O)(=O)O)cc2)c2ccccc12	35µM*	11µM*	?	10µM*	·
C/C(=N\NC(=O)CN(c1ccccc1Br)S(C)(=O)=O)c1cccs1	22µM*	·	-5%	-3%	6%
CCc1ccc(NC(=O)CSc2nc3c(sc4ccccc43)c(=O)n2CCN(CC)CC)cc1	-16%	2%[59 µM]	22%	-27%	·
COc1ccc(/C(=N/O)C(C)(C)NO)cc1	40µM*	13µM*	?	50µM*	·
CCOC(=O)c1c(C)[nH]c(N=Nc2ccccc2C)c1C	25µM*	16µM*	-35%	32µM*	·
N#CC(=C1Nc2ccccc2N1)S(=O)(=O)c1ccccc1	25µM*	·	-17%	-12%	4%
O=C(N/N=C/C=C\c1ccccc1[N+](=O)[O-])c1cc(-c2ccccc2)nc2ccccc12	-33%	0%[59 µM]	17%	-31%	-16%
CCC12CCCN3CCC4(C(=C(C(=O)OC)C1)Nc1ccccc14)C32 (stereo unspecified)	?	2.8µM*	-11%	?	-2%
